Laboratory results as given in ChEMBL document CHEMBL2218924, “A broad activity screen in support of a chemogenomic map for kinase signalling research and drug discovery” (Biochem J, 2013).

The molecules below were run against PAS domain-containing serine/threonine-protein kinase (Homo sapiens) (UniProt Q96RG2). Conditions: at 1 µM.
PAS domain-containing serine/threonine-protein kinase (Homo sapiens), sequence (Q96RG2 whole entry, the tested form may be a part): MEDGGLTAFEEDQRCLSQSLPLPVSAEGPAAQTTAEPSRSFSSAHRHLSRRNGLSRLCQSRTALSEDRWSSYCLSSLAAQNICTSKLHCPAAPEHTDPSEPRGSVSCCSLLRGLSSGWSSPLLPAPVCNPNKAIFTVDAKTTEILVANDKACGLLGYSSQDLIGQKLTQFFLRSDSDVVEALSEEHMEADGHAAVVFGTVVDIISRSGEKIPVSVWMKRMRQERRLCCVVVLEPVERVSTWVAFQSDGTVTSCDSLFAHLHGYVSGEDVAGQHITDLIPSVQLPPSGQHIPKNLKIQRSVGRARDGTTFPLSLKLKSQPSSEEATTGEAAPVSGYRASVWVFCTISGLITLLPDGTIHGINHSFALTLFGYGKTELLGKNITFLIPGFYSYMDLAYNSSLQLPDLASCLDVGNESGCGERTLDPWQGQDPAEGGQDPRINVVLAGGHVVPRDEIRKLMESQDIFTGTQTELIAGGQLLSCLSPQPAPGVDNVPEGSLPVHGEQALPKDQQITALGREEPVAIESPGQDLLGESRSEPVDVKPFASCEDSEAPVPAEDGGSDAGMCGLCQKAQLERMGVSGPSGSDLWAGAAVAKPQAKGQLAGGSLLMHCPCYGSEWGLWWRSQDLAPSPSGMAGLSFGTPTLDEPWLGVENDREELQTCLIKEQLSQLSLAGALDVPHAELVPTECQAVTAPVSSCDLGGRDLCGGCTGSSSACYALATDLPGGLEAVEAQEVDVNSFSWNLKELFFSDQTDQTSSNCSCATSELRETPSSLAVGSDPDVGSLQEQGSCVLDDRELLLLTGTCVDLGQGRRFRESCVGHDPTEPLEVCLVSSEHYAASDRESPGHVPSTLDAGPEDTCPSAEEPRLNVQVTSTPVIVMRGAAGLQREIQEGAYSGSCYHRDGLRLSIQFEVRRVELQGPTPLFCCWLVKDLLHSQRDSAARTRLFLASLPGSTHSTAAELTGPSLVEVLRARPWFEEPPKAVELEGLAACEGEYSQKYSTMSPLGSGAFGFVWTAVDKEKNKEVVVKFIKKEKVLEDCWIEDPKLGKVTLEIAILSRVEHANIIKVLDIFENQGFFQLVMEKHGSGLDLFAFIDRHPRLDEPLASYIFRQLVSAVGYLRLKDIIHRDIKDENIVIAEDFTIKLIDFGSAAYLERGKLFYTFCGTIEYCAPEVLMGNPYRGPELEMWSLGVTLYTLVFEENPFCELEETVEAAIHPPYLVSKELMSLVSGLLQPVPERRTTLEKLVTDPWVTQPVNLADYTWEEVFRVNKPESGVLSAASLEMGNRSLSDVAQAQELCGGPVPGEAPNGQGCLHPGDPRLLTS

Structure (SMILES)	residual activity [%]
O=c1cc(-c2cccc3c2Sc2ccccc2S3)oc(N2CCOCC2)c1	109
COc1ccc(-c2cnc3c(-c4ccsc4)cnn3c2)cc1	138
Oc1ccc(Nc2nc(-c3ccc(Cl)cc3)cs2)cc1	147
O=C1Nc2ccc(Br)cc2/C1=C\c1cc2c([nH]1)CCCC2	129
O=c1cc(N2CCOCC2)oc2c1ccc1ccccc12	141
O=c1cc(N2CCNCC2)oc2c(-c3ccccc3)cccc12	148
Oc1ccc(-c2nc(-c3ccc(F)cc3)c(-c3ccncc3)[nH]2)cc1	92
CO[C@H]1[C@@H](OC)C[C@H](C)[C@@H](OC)C2=CC(=O)C=C(NC(=O)/C(C)=C/C=C/[C@H](OC)[C@@H](OC(N)=O)/C(C)=C/[C@@H]1C)C2=O	125
O=C(Nc1cccc(Nc2cc(Nc3cccc(C(F)(F)F)c3)ncn2)c1)C1CC1	92
CCN(CC)C(=O)c1ccc(Nc2nc(OCC3CCCCC3)c3nc[nH]c3n2)cc1	135
CC(C)n1cnc2c(NCc3ccccc3)nc(NCCCO)nc21	131
CCC(=O)Nc1ccc2ncnc(Nc3cccc(Br)c3)c2c1	85
O=S(=O)(c1cccc2cnccc12)N1CCCNCC1	83
O=C1NC(=O)/C(=C/c2ccc3c(c2)OC(F)(F)O3)S1	81
Nc1ncnc2c1c(-c1ccc(Oc3ccccc3)cc1)cn2C1CCCC1	108
CC(C)n1cnc2/c(=N/c3cccc(Cl)c3)nc(NCCO)[nH]c21	113
O=C1NC(=O)c2c1c1c3ccccc3[nH]c1n1cncc21	57
O=c1c(-c2ccc(F)cc2)c(-c2ccncc2)[nH]n1-c1ccc(Cl)cc1	135
Cn1cc(/C=C2\C(=O)Nc3ccc(S(N)(=O)=O)cc32)c2ccccc21	97
Cn1sc(=O)n(Cc2ccccc2)c1=O	100

Structure (SMILES)	residual activity [%]
COc1ccc(CNc2nc(N(CCO)CCO)nc3c2ncn3C(C)C)cc1	117
CCOc1cc2ncnc(Nc3cccc(Br)c3)c2cc1OCC	79
CC(C)c1nn(-c2c(Cl)cccc2Cl)c2nc(Cc3ccc(OCCO)cc3)[nH]c(=O)c12	142
CCCCc1c(-c2ccc(O)cc2)[nH]c2nccnc12	146
O=C1NC(=O)c2cc(Nc3ccc(F)cc3)c(Nc3ccc(F)cc3)cc21	105
NCCNc1ncc(C(N)=O)c(Nc2cccc(C(F)(F)F)c2)n1	114
CC[n+]1c(/C=C/N(C)c2ccccc2)n(-c2ccccc2)c2ccc(-c3nc4ccccc4s3)cc21	80
Nc1cccc(-c2cc3c(Oc4cccc(O)c4)ncnc3[nH]2)c1	123
N#C/C(=C\c1ccc(O)c(O)c1)C(=O)NCc1ccccc1	100
Cc1ccc(NC2=CC(=O)c3sc(C)nc3C2=O)cc1	81
O=C1Nc2cc(Br)ccc2/C1=C1/Nc2ccccc2/C1=N\O	94
COc1ccc(CNC(=O)Nc2ncc([N+](=O)[O-])s2)cc1	133
Oc1c2ccccc2c2c3c(cccc13)N=N2	125
CC(=O)c1ccc(N2CCOCC2)cc1O	127
O=C1NC(=O)/C(=C\c2ccc3nccnc3c2)S1	87
Nc1nc(Nc2ccc(S(N)(=O)=O)cc2)nn1C(=S)Nc1c(F)cccc1F	108
CNc1cc2c(Nc3cccc(Br)c3)ncnc2cn1	128
O=C(CCCc1ccc(-c2ccccc2F)cc1)Nc1ccc(O)cc1	102
NC(=O)Nc1sc(-c2ccc(F)cc2)cc1C(N)=O	107
